Each structure is given as a SMILES string. Counter-ions that a name gives are not always drawn.

The experiment deals with Clostridium sporogenes DSM 1664. The experiment can be described thus: growth (OD595) fold change vs plate DMSO controls (fold change (ratio)); higher = more growth. To be noted: incubation time: 27 h, anaerobic, 37 °C. The procedure, abridged:
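Anaerobic 27 h, 37 °C mGAM 96-well cultures were shaken, then read for absorbance at 595 nm. Values were blank-subtracted and corrected for compound background using 20 µM compound solutions in water. A calibration factor of 5 converted them to OD. Growth is the fold change versus the median of plate DMSO controls. Fold changes above 1.5 were set to NA, and values are the mean of 2 biological replicates.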
Take `CC(C)(CO)[C@@H](O)C(=O)NCCC(=O)NCCSSCCNC(=O)CCNC(=O)[C@H](O)C(C)(C)CO` [D-Pantethine] (20 µM): the growth came out at 1.09. In the case of `CC(=O)SCC(Cc1ccccc1)C(=O)NCC(=O)OCc1ccccc1` (centres undefined) [Racecadotril] (20 µM) it was 1.06; in that of `O=C(CCCN1CCN(c2ccccn2)CC1)c1ccc(F)cc1` [Azaperone] (20 µM), 1.12. Regarding `C[C@H](NCc1ccc(OCc2cccc(F)c2)cc1)C(N)=O` [Safinamide] (20 µM), the growth came to 0.894. Take `CCCC(=O)N1CCCN(c2nc(N)c3cc(OC)c(OC)cc3n2)CC1` [Bunazosin hydrochloride] (20 µM): the growth came out at 1.05. As to `Cc1ccc2c(c1)c1c3n2CCNC3CCC1` (centres undefined) [Pirlindole mesylate] (20 µM), the growth amounted to 0.975.

In the case of `CC(C)(C)NC(=O)[C@@H]1CN(Cc2cccnc2)CCN1C[C@@H](O)C[C@@H](Cc1ccccc1)C(=O)N[C@H]1c2ccccc2C[C@H]1O` [Indinavir sulfate] (20 µM), the growth was 1.29. As for `COc1cc(Nc2c(C#N)cnc3cc(OCCCN4CCN(C)CC4)c(OC)cc23)c(Cl)cc1Cl` [Bosutinib] (20 µM), the growth is 0.991.

As to `O=C1[C@H](CC[C@H](O)c2ccc(F)cc2)[C@@H](c2ccc(O)cc2)N1c1ccc(F)cc1` [Ezetimibe] (20 µM), the growth is 1.3.

Source of the values: the supplement of paper PMC12494721.
